Vaccinia mCherry: inhibitors of vaccinia virus infection (mCherry reporter signal). AID 720579. Vaccinia virus mCherry reporter infection, fluorescence. actives 0.63% (n = 310,000). Potency, µM (series often up to 36.5 µM), for the others: at the top dose activity change, negative = inhibition, most hits filed as inhibitors; calls by dose curve; tested in A549 cells; further: potency means the concentration at half of the fitted maximal effect; nearly all actives have a fitted effect of over 35% in size
HCMV antiviral: blocks human cytomegalovirus replication | HFF cells, HCMV-luciferase reporter, 72 h; active compounds read low | activity change, negative = inhibition, % at 57.5 µM | actives 4.5% (n = 410,000) | AID 1259415; in the data active means activity change below about -60%; inconclusive means no clear call, values can overlap the other calls; inactive means above about -39%
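HFF cells seeded 16 h at 37C, treated with compounds, infected with luciferase-reporter HCMV at MOI 1 PFU/cell; luciferase read at 72 h post infection, normalized to buffer-only and Salinomycin controls.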
FMDV antiviral: blocks foot and mouth disease virus; FMDV antiviral cell-based qHTS; actives 1.2% (n = 410,000); Potency, µM (titrated, usually from 57.9 µM), for inactives: top-dose activity change, negative = inhibition, usual class: inhibitors; AID 1159524; calls by dose curve; tested in HEK293T cells; further: read-out not given here; potency means the concentration at half of the fitted maximal effect; nearly all actives have a fitted effect of over 45% in size
HCV inh: HCV inhibition; actives 3.4% (n = 340,000); Huh7.5.1 HCVcc-Cre infection, luciferase reporter, 44 h; Potency, µM (highest dose often 41.8 µM), for inactives: at the highest dose activity change, negative = inhibition, hits mostly inhibitors; further: potency means the concentration at half of the fitted maximal effect
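Infectious HCVcc-Cre (~0.5 moi) was added to cells just after compound, with cells seeded 4 h earlier at 1,000 per well. Luciferase activity after 44 h culture reported infection; substrate was incubated 15 min at room temperature before reading.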
Giardia FBPA inh: inhibitors of Giardia lamblia fructose-1,6-bisphosphate aldolase. A8B2U2. purified Giardia FBPA. Potency, µM (titrated, usually from 59.6 µM), for inactives: top-dose activity, negative = inhibition, most hits filed as inhibitors. actives 0.71% (n = 290,000); further: potency means the concentration at half of the fitted maximal effect; nearly all actives have a fitted effect of over 55% in size
Target sequence (A8B2U2 whole entry, looked up): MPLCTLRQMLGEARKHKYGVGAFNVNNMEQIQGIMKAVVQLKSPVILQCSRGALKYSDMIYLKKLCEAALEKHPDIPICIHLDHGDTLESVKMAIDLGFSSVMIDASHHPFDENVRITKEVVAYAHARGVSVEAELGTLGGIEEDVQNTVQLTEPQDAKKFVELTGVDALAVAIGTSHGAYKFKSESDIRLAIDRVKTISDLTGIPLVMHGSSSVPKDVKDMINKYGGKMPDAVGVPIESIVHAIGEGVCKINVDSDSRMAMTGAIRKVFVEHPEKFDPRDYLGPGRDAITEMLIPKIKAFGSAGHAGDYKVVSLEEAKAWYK
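40 nM FBPA preincubated 10 min at RT with compound (up to 57.5 uM final), then substrate plus GAPDH/TPI/NAD/arsenate coupling and diaphorase/resazurin added. Fluorescence read after 20 min at RT, 525/598 nm.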
Vaccinia Venus: inhibitors of vaccinia virus (Venus reporter); AID 720580; Potency, µM (highest dose often 36.5 µM), inactives show top-dose activity change, negative = inhibition, most hits filed as inhibitors; actives 0.46% (n = 330,000); Vaccinia virus Venus reporter expression, fluorescence; calls by dose curve; tested in A549 cells; further: potency means the concentration at half of the fitted maximal effect; nearly all actives have a fitted effect of over 30% in size
An asterisk follows results filed as active; i = inactive; ? = inconclusive; . = no result given; [ ] = remark or other dose. Sampled rows, rich in hits. Any-hit rate of the full collection: about 7.5%. Unless noted, the call rests on the fitted dose curve; in most records, active means well fitted curve in the direction sought with a large enough effect; inconclusive means small, poorly fitted or top-dose-only effect, or another doubt; inactive means no such curve, though single readings can be large; an effect the other way counts as inactive or inconclusive. On the % scale 0 is the no-effect control and ±100 the full control effect.

SMILES	Vaccinia mCherry	HCMV antiviral	FMDV antiviral	HCV inh	Giardia FBPA inh	Vaccinia Venus
O=C(CS(=O)(=O)c1ccc(F)cc1)Nc1nnc(-c2cccs2)o1	-1.3%	-20.7	-2.7%	-1.1%[8.37 µM]	.	-0.8%
c1ccc(N2CCN(c3ncnc4sc5c(c34)CCC5)CC2)cc1	?	-75.9*	-23.2%	10µM*	0.1%	-24.1%
CCN(CC(=O)Nc1ccc(NC(C)=O)cc1)C(=O)c1ccc(COc2ccc(C(C)(C)C)cc2)cc1	.	-61.6*	-23.5%	?	.	.
Cc1c(C(=O)NC(C)(C)C)sc2ncnc(NCCN(C)C)c12	-12.5%	.	-7.6%	.	.	-16.9%
Cc1ccc(O)c(NC(=O)c2cccc(S(=O)(=O)N3CCCCC3)c2)c1	.	-25.1	-7.5%	11.2µM*	-5.7%	-28.3%
CCc1nnc(NC(=O)CSc2nc(C)c3c(c2C#N)CCCC3)s1	.	56.3	-22.2%	11.2µM*	-1.3%	.
O=C(Cc1cccc2ccccc12)N/N=C/c1ccc(Sc2nc3ccccc3s2)o1	?	-30.6	-18.8%	10µM*	-24.5%	?
COC(=O)[C@H]1[C@H](CO)[C@H]2Cn3c(ccc(Br)c3=O)[C@@H]1N2S(=O)(=O)c1cn(C)cn1	.	-10.0	.	.	.	.
COc1ccc(-c2csc(N3C(=O)C4C5c6ccccc6C(c6ccccc65)C4C3=O)n2)cc1 (centres undefined)	i	-62.4*	-13.1%	8.2%	-1.0%	-8.7%
COc1cccc2sc(N)nc12	i	-25.9	-5.3%	-3.7%	.	-7.6%
COc1cccc(NC(=O)c2ccc(CN3CCc4ccccc4C3)cc2)c1	.	?	-21.6%	1µM*	-4.3%	.
COc1ccc(/C=N/Nc2nc(-c3ccc(C)cc3)c(NC(C)=O)s2)cc1	10µM*	-12.8	52.8%	?	-16.1%	-18.4%
Cc1ccc(-c2c3c(=O)n(C)c(=O)n(C)c3c3n2-c2ccccc2NC3c2ccc(C)cc2O)cc1 (centres undefined)	?	-96.1*	-26.0%	.	.	-38.9%
Cc1ccc(C(=O)NCC(C)(C)N2CCOCC2)s1	-8.0%	54.4	8.6%	20.7%	5.9%	-10.8%
COc1ccc(C(=O)c2c(-c3ccc(OC)cc3)oc3ccccc23)cc1	-25.9%	14.3	0.0%	-56.0%	.	-12.1%
CCCCc1nc2c(c3c1C[C@H](C)OC3)CN(C(=O)c1cc(I)ccc1F)CC2	.	.	.	.	5.2%[12.9 µM]	.
COc1cccc([C@@H]2Oc3ccc(Br)cc3C[C@H]2OC(=O)N[C@H](C)C2CCCCC2)c1	.	.	.	.	-2.6%	.
Cc1ccc(N2CC(NC(=O)C3CCCC3)CC2=O)cc1C (centres undefined)	0.8%[7.34 µM]	-11.4	-10.0%	.	.	-10.4%[7.34 µM]
Cc1ccc(NC(=O)/C=C/c2ccc([N+](=O)[O-])s2)cc1	-13.7%	-96.1*	0.0%	?	-0.2%	20.4%
O=C(Nc1nnc(C2=COCCO2)o1)c1cccc(F)c1	-24.9%	0.6	10.8%	-3.1%	.	-3.9%
CCC(=O)Nc1cccc(-c2ccc(N3CCC(C)CC3)nn2)c1	.	-67.0*	-73.9%	-5.1%	4.0%	.
CCOC(=O)Cc1ccc(NC(=O)N2CCC(CN3CCC(C)CC3)CC2)cc1	2.0%	2.9	-18.8%	.	.	1.9%
Cc1c(C(=O)N2CCOCC2)oc2c1-c1nn(CC(=O)NCc3ccccc3)cc1CC2	-9.7%	-2.1	-13.9%	.	.	-1.9%
C[C@]12c3[nH]c4ccc(Cl)cc4c3CCN1C(=O)[C@@H](CC(=O)NCCN1CCOCC1)C[C@@H]2C(=O)N1CCCCC1	-19.2%	-26.2	-20.2%	6.4%	.	-13.4%
CCCN1CCN(CCCNC(=O)c2cc3c(s2)-c2ccccc2OC3)CC1	?	-23.2	0.1%	10µM*	0.2%	-22.5%
SMILES	Vaccinia mCherry	HCMV antiviral	FMDV antiviral	HCV inh	Giardia FBPA inh	Vaccinia Venus
CCOC(=O)/C=c1/s/c(=C/c2ccc3cc(OC)ccc3c2)c(=O)n1CC(=O)NCC1CCCO1 (centres undefined)	i	-32.4	-20.2%	?	.	20.8%
COc1cnc(-c2ccccn2)nc1Oc1cccc(C(F)(F)F)c1	.	-99.4*	.	.	28.1%	.
OCCN(C=NC1=NN(c2cccc(C(F)(F)F)c2)CC1)CCO	.	-10.2	21.5%	-21.1%	0.1%	.
Cc1ccc(OCC(=O)Nc2ccc(S(=O)(=O)N(C)C3CCN(C)CC3)cc2)c(C)c1	.	-6.6	-21.3%	?	.	.
CCc1ccc(OCC(=O)Nc2cc3oc4ccccc4c3cc2OC)cc1	?	4.9	?	.	.	?
COc1ccc2c(c1)O[C@@H](c1ccc3c(c1)OCO3)[C@H](OC(=O)Nc1ccc(C)c(Br)c1)C2=O	.	.	.	.	0.0%	.
CCOC(=O)N/N=C/c1ccccc1OCc1ccc(Cl)cc1	-12.7%	?	-11.5%	-27.8%	-1.0%	-21.4%
COc1cccc(-c2sc3ccc(OC)cc3c2-c2ccc(C(N)=O)cc2)c1	i	7.3	-24.6%	2.51µM*	.	-10.5%
CCOC(=O)/C(=C\c1cccnc1)C(=O)c1cc(C(C)=O)c(Nc2ccccc2)s1	12.6µM*	.	3.98µM*	?	-5.9%	11.2µM*
O=C1N[C@@H](Cc2ccccc2)COC(=O)[C@@H](Cc2ccc(F)cc2)CC/C=C/C[C@@H]1CC(=O)N(CCO)Cc1ccccc1	10µM*	-0.2	-16.2%	?	.	?
Cn1c(=O)c(=O)n(C)c2cc(S(=O)(=O)Nc3ccc4c(c3)OCCO4)ccc21	.	-76.2*	39.8µM*	13.1%	-21.8%	.
O=C(O)C1=C[C@H](c2csc3ccccc23)C[C@H](OCc2ccc(CO)cc2)O1	i	4.7	-3.9%	26.8%	16.4%	3.4%
NC1=NC[C@H](CC2CCCCC2)N1CCc1cc(C(F)(F)F)cc(C(F)(F)F)c1	?	-100.2*	?	6.7%	2.8%	10µM*
C[C@H](NC(=O)CNC(=O)[C@@H](NC(=O)[C@H](Cc1ccccc1)NC(=O)CNC(=O)CNC(=O)[C@@H](N)Cc1ccccc1)[C@@H](C)O)C(=O)N[C@@H](CCCN=C(N)N)C(=O)N[C@@H](CCCCN)C(=O)N[C@@H](CO)C(=O)N[C@@H](C)C(=O)N[C@@H](CCCN=C(N)N)C(=O)N[C@H](CN)CCCCN	-12.6%[3.33 µM]	.	3.1%[6.7 µM]	.	.	-5.4%[3.33 µM]
N=c1c2c(n(Cc3ccccc3)c3c1CCC3)CCC2	.	-96.5*	?	?	-0.1%	?
CCn1cc(C(=O)O)c(=O)c2cnc(N3CCN(C(=S)Nc4ccccc4Cl)CC3)nc21	.	36.0	?	7.7%	-12.8%	.
COc1ccccc1NS(=O)(=O)c1cccc(NC(=O)c2[nH]c(C)c(C(C)=O)c2C)c1	.	0.0	-29.2%	12.6µM*	-11.2%	.
CCCCOc1cccc(C(=O)N(Cc2ccc(Cl)cc2)C2CCS(=O)(=O)C2)c1 (centres undefined)	-18.0%	11.5	-19.5%	.	.	-14.9%
OC(C#Cc1ccccn1)c1cccs1 (centres undefined)	i	-62.2*	3.6%	?	?	-8.4%
COc1cccc(-n2c(O)c(C=NCc3ccc4c(c3)OCO4)c(=O)[nH]c2=O)c1	.	-105.0*	-15.9%	-11.4%	3.3%	.
CCCCNC(=O)c1nc(C2CCNCC2)oc1-c1cccc(C(F)(F)F)c1	-29.5%	2.1	-16.9%	.	.	-13.2%

Assay outcomes (PubChem)
